# Assay results as given in PubChem BioAssay (EPA / NIEHS).
# Where “and” joins values, the source holds several entries; their conditions need not be identical. Equal values may be shown once. Some compounds were tested as several samples or in several runs, with calls that do not always agree. Calls of active or inactive are those of the source. How the source made its calls: active means hit-call score of the fitted dose curve at least 0.9, where 1 is the maximum; inactive means score below 0.9.
# Target: Aryl hydrocarbon receptor (Homo sapiens) (UniProt P35869)
# Experiment: ATG_Ahr_CIS: Attagene CIS-FACTORIAL HepG2 Assay for human Aryl Hydrocarbon Receptor (Ahr) (AID 2282930)
# Details: HepG2 AhR cis-factorial reporter transcription; actives raise or lower the signal
# Description: ATG_CIS is a cell-based, multiplexed-readout assay that uses HepG2, a human liver cell line, with measurements taken at 24 hours after chemical dosing in a 24-well plate.ATG_Ahr_CIS is one of 52 assay component(s) measured or calculated from the ATG_CIS assay. It is designed to make measurements of mRNA induction, a form of inducible reporter, as detected with fluorescence intensity signals by Reverse transcription polymerase chain reaction (RT-PCR) and Capillary electrophoresis technology.Data from the assay component ATG_Ahr_CIS was analyzed into 1 assay endpoint. This assay endpoint, ATG_Ahr_CIS, was analyzed with bidirectional fitting relative to DMSO as the negative control and baseline of activity. Using a type of inducible reporter, measures of mRNA for gain or loss-of-signal activity can be used to understand the reporter gene at the transcription factor-level as they relate to the gene AHR. Furthermore, this assay endpoint can be referred to as a primary readout, because this assay has produced multiple assay endpoints where this one serves a reporter gene function. To generalize the intended target to other relatable targets, this assay endpoint is annotated to the dna binding intended target family, where the subfamily is basic helix-loop-helix protein.
# Human liver HepG2 cells are transiently transfected with multiple reporter transcription units (MRTUs) in 6-well plates using FuGene 6 reagent (Roche; 3 ml FuGene/1 mg DNA). The MRTU constructs are regulated by a cis-regulating element (promoter). […] A major difference between the CIS and TRANS system is that in CIS activities of endogenous TFs are measured, whereas the TRANS assay evaluates changes in activities of exogenous, chimeric NR-Gal4 proteins. […] At the end of 24 hour incubation, total RNA was isolated using TriZol reagent (Invitrogen). The isolated RNA is then reverse-transcribed using oligo(dT) primer and Mo-MLV reverse transcriptase (Invitrogen) with DNAse I (Ambion) treatment for 30 min. The one-tenth of the produced cDNA was amplified by PCR using Taq DNA polymerase (Invitrogen) and two reporter sequence-specific primers. The PCR products were fluorescently labeled by primer extension with 6-arboxyfluorescein (6-FAM) 5'-labeled reporter sequence-specific primer (2 min at 95 C, 20 s at 68 C and 10 min at 72 C) and these products were digested with 5U of HpaI (New England Biolabs) for 2h at 37 C. […] The raw capillary electrophoresis data was processed using Attagraph software (Attagene).
# Aryl hydrocarbon receptor (Homo sapiens), sequence (P35869 whole entry, looked up): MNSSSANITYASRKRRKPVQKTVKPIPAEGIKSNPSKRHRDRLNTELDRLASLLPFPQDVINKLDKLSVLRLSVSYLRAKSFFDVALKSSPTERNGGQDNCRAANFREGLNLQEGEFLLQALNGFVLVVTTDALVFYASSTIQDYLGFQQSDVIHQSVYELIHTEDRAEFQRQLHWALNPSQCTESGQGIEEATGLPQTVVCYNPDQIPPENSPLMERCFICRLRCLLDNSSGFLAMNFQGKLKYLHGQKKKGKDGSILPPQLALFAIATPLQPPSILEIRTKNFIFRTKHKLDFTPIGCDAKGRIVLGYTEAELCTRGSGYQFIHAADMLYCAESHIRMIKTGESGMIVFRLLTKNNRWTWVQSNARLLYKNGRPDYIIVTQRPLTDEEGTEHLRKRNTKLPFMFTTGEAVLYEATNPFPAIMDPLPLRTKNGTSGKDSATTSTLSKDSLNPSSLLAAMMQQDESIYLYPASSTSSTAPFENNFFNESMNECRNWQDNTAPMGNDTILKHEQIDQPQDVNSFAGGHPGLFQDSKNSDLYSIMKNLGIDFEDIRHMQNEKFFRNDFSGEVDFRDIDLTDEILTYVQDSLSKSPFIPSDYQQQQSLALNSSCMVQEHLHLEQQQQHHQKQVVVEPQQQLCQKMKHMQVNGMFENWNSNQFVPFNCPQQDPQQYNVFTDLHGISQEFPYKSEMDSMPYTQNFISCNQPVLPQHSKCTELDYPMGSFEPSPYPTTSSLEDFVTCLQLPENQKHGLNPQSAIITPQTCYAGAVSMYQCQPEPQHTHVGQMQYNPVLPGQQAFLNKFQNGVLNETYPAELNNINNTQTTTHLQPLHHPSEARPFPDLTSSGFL
SMILES,AC50,outcome
CC1=CC(=O)c2ccccc2C1=O,1.4 µM (active),
C=COC(=O)C(C)(C)CCCCCC,,inactive
CN(C)CCOC(c1ccccc1)c1ccccc1,64 µM (active),
Cc1ccc2ccc3ccc(C)cc3c2c1,50.6 µM (active),
CN(CCO)S(=O)(=O)C(F)(F)C(F)(F)C(F)(F)C(F)(F)C(F)(F)C(F)(F)C(F)(F)C(F)(F)F,,inactive
CN(C)c1ccc(C(=C2C=CC(=[N+](C)C)C=C2)c2ccccc2)cc1,,inactive
CCN(CCC#N)c1ccccc1,,inactive
COC1=CC(=O)C[C@@H](C)[C@]12Oc1c(Cl)c(OC)cc(OC)c1C2=O,,inactive
OCC(CO)(CBr)CBr,,inactive
O=S(=O)(O)C(F)(F)C(F)(F)C(F)(F)C(F)(F)C(F)(F)C(F)(F)C(F)(F)C(F)(F)C(F)(F)C(F)(F)F,50.1 µM (active) and 45.9 µM (active),
O=CC(F)(F)C(F)(F)C(F)(F)C(F)F,,inactive
CCO[Si](C)(C)OCC,,inactive
CCOCCOCC,,inactive
c1ccc(CNc2ncnc3c2ncn3C2CCCCO2)cc1 (stereo not given),57 µM (active),
C=CC(C)(CCC=C(C)C)OC(C)=O (stereo not given),,inactive
C[N+](C)(CCCNS(=O)(=O)CCC(F)(F)C(F)(F)C(F)(F)C(F)(F)C(F)(F)C(F)(F)F)CC(=O)[O-],0.0224 µM (active),
CC(C)[C@@H]1CC[C@@H](C)C[C@H]1O,,inactive
CC(=O)Nc1ccc(O)cc1,,inactive
Cc1cc(C(=C2C=CC(=Nc3ccc(S(=O)(=O)O)cc3)C=C2)c2ccc(Nc3ccc(S(=O)(=O)O)cc3)cc2)cc(S(=O)(=O)O)c1N,,inactive
Oc1ccc(Cc2ccccc2O)cc1,,inactive

SMILES,AC50,outcome
C=CC(=C)CC/C=C(\C)CCC=C(C)C,,inactive
CCCCN(C)C,,inactive
FC(OC(F)(F)C(F)(F)C(F)(F)F)C(F)(F)F (stereo not given),,inactive
CCCCCCCCCCCC(=O)NCCCN(C)C,,inactive
FC(F)(F)C(F)(F)C(F)(F)Br,,inactive
CCCCc1ccc2ccccc2c1S(=O)(=O)O,,inactive
O=C(c1ccccc1)c1ccccc1,,inactive
NS(=O)(=O)O,,inactive
COCN(COC)c1nc(N(COC)COC)nc(N(COC)COC)n1,,inactive
O=S(=O)(c1ccc(OCc2ccccc2)cc1)c1ccccc1O,46.8 µM (active),
NCCN,,inactive
CC(C)(c1ccc(Oc2ccc(N)cc2)cc1)c1ccc(Oc2ccc(N)cc2)cc1,,inactive
CCCCCCCCC1CCC(=O)O1 (stereo not given),,inactive
Cc1ccc(C(=O)c2ccccc2)cc1,,inactive
Cc1ccccc1OCC(=O)O,,inactive
Cc1cc(=O)oc2cc(O)ccc12,,inactive
CC(O)COc1ccccc1 (stereo not given),6.06 µM (active),inactive
Oc1cc2ccccc2cc1O,21.1 µM (active),
CCc1cccc(CC)c1NC(=O)C(=O)O,,inactive
